Experimental data: the supplement of paper PMC11732987, “Enantioselective OTUD7B fragment discovery through chemoproteomics screening and high-throughput optimisation” (Communications Chemistry, 2025)

Columns and labels:
Assay in all cases: log2 ratio of Biotin-Ahx-Ub-VS probe labelling (fragment/DMSO); higher = less target engagement (more negative = stronger competition), active = hit call of the paper (q ≤ 0.05, log2 ratio ≤ -1)
Details in all cases: compound concentration: 200 uM; treatment time: 3 h
USP42 = molecular target: T1, USP42 (UniProt Q9H9J4)
T1 sequence (whole entry): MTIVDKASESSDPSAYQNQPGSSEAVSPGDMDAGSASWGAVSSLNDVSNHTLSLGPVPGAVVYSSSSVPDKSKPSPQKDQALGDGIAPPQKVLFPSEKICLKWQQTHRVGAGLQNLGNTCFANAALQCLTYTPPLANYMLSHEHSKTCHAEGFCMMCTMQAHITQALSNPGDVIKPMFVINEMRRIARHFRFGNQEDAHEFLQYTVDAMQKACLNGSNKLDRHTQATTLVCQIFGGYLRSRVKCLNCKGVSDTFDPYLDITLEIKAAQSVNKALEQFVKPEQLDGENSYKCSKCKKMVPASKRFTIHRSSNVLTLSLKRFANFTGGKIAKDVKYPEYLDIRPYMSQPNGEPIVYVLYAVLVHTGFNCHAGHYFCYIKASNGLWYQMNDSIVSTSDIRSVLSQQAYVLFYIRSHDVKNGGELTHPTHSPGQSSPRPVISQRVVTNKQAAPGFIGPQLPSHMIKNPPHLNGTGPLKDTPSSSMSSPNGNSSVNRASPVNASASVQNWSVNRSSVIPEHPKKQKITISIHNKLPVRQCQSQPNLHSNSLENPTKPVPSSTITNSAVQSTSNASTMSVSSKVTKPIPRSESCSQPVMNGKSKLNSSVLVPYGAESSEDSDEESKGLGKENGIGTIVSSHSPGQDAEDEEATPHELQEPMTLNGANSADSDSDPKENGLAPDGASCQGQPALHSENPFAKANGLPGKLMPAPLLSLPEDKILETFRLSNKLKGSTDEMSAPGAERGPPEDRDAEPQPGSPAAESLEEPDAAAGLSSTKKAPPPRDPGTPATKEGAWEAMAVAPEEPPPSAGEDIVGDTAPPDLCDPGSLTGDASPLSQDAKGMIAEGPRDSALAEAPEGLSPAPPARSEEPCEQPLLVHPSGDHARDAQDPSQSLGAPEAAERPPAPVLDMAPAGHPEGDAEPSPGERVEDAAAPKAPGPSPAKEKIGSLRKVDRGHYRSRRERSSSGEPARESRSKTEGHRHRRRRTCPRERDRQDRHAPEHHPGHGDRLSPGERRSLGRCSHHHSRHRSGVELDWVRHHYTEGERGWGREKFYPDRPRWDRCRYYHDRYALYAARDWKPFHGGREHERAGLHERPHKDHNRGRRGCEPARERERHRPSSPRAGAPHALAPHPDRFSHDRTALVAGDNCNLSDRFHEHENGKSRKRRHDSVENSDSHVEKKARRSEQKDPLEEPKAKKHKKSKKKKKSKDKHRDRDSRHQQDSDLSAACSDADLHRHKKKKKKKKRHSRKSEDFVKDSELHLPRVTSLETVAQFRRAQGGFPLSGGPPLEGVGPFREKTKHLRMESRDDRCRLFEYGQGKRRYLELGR
How it was run: (§1)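 Labelled DUBs from HEK293T lysate were NeutrAvidin-enriched, digested with LysC and trypsin, and run by diaPASEF LC-MS/MS. Before that, each 495 µg sample in Tris/CHAPS/IGEPAL buffer with protease inhibitors was treated in triplicate with fragment at 200 µM or vehicle for 3 h, then with Biotin-Ahx-Ub-VS at 0.5 µM final for 1 h. Values are average log2 ratios of fragment over vehicle by unpaired t-test, based on global-median-normalised Spectronaut label-free quantities from proteins with ≥2 unique peptides.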

USP46 = USP46 (UniProt P62068)
How it was run: as §1

USP47 = molecular target: T2, USP47 (UniProt Q96K76)
T2 sequence (whole entry): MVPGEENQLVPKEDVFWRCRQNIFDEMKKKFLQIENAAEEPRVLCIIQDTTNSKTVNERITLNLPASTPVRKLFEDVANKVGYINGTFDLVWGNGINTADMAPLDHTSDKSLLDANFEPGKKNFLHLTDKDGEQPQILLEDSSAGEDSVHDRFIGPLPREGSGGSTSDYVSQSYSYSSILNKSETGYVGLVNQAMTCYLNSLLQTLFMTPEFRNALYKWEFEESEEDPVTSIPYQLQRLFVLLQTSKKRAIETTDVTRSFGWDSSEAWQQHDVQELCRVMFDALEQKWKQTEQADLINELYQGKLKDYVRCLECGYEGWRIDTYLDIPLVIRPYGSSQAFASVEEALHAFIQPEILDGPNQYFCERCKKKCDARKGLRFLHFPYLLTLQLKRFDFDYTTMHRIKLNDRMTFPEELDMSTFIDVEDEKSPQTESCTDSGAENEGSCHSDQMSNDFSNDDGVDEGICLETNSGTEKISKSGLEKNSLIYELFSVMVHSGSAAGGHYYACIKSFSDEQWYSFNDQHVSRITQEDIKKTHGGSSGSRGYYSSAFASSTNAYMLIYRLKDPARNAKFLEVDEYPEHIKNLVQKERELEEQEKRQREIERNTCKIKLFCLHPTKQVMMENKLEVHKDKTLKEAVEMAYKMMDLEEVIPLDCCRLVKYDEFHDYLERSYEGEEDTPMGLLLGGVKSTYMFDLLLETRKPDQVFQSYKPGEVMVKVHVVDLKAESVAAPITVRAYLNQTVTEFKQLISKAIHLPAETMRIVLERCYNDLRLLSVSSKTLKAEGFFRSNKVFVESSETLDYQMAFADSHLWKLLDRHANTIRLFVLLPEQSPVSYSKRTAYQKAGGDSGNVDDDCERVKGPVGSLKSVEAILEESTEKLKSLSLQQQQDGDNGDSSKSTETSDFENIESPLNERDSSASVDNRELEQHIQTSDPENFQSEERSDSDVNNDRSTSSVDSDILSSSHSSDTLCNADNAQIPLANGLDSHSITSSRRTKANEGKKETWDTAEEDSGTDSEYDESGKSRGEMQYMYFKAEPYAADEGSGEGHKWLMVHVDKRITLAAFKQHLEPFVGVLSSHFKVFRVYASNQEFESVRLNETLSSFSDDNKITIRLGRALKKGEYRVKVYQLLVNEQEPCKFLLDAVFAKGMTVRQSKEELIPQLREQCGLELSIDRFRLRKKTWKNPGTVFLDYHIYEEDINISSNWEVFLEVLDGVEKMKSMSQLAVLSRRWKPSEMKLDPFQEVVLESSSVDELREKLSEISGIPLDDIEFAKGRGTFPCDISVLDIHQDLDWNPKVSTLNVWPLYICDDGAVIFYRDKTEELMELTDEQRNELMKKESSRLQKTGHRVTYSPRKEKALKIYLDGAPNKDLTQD
How it was run: as §1

USP48 = molecular target: T3, USP48 (UniProt Q86UV5)
T3 sequence (whole entry): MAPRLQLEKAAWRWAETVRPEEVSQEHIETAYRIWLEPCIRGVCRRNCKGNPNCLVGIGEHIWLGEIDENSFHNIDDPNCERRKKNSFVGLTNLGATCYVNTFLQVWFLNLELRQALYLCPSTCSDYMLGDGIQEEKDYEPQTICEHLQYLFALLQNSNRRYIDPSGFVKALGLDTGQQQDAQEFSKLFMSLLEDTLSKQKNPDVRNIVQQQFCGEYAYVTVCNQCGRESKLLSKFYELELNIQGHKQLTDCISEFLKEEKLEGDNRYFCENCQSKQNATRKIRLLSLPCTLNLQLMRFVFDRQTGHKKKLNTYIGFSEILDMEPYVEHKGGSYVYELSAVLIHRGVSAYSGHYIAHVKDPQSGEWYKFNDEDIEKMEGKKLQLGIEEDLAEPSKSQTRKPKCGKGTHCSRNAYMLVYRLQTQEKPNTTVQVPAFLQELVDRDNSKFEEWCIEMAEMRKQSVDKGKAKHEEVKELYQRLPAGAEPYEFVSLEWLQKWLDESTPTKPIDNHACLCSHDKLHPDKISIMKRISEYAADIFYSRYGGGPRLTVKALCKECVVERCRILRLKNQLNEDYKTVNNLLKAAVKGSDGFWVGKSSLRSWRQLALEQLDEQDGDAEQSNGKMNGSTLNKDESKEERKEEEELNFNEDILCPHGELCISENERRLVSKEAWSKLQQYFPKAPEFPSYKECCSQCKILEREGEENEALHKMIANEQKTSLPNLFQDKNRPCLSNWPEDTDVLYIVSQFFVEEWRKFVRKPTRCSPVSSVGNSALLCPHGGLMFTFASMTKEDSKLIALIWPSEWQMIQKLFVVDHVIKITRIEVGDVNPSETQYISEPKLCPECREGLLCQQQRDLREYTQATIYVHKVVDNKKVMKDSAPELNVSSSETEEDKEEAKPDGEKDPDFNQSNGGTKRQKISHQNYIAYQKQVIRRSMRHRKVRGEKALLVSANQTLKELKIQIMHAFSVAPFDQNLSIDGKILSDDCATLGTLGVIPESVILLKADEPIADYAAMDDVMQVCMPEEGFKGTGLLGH
How it was run: as §1

USP5 = molecular target: T4, USP5 (UniProt P45974)
T4 sequence (whole entry): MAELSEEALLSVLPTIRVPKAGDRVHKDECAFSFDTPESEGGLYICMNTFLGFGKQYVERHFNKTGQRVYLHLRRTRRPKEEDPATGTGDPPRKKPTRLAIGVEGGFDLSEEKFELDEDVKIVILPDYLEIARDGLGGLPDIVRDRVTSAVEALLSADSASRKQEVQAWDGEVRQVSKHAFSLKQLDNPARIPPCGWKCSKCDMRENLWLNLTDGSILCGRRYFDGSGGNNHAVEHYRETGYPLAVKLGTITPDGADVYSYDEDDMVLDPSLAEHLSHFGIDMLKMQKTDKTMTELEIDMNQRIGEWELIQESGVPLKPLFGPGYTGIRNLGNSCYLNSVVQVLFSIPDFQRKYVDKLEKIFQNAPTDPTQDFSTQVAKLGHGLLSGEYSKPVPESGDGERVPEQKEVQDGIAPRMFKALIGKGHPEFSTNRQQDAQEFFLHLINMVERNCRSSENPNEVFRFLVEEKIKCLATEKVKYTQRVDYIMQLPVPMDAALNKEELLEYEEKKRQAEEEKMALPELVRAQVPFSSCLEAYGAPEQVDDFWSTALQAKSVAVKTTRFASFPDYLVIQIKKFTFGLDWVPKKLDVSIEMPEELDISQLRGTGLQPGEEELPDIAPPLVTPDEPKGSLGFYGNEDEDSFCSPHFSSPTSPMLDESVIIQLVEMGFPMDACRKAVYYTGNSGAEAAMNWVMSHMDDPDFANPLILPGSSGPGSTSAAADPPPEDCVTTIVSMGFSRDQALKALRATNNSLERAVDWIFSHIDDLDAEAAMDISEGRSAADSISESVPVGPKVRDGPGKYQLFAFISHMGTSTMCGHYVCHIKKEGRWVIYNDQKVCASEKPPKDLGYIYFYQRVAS
How it was run: as §1

USP54 = USP54 (UniProt Q70EL1)
How it was run: as §1

USP7 = USP7 (UniProt Q93009)
How it was run: as §1

USP8 = molecular target: T5, USP8 (UniProt P40818)
T5 sequence (whole entry): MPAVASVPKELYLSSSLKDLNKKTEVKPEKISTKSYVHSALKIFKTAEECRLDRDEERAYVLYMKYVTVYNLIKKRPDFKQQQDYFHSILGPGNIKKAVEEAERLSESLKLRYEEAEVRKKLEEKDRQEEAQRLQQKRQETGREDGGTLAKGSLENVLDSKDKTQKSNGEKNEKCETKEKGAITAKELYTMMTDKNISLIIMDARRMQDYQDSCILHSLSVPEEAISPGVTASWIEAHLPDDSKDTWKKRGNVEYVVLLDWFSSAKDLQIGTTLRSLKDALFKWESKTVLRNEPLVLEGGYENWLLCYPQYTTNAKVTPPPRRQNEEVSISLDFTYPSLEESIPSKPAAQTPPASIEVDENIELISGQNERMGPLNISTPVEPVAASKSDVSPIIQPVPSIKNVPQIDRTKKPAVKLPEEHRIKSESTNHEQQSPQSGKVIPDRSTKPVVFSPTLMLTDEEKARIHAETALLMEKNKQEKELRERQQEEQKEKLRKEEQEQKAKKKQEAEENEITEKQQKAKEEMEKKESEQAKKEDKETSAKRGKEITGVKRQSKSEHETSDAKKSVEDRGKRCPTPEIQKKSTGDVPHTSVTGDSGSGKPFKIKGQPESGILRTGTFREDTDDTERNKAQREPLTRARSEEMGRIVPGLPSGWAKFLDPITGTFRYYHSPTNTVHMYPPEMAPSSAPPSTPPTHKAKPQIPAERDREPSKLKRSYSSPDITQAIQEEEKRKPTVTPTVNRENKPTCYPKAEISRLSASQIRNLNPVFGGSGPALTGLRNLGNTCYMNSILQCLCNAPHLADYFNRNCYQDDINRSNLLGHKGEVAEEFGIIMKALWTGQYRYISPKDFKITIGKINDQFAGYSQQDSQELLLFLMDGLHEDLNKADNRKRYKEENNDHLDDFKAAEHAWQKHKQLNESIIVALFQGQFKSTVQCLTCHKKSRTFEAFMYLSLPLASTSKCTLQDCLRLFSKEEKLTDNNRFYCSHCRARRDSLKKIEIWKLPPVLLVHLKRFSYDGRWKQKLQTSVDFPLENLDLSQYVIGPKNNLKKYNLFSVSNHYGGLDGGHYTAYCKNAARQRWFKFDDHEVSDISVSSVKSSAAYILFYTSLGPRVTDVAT
How it was run: as §1

USP9X = USP9X (UniProt Q93008)
How it was run: as §1

UniProt O00487 = molecular target: UniProt O00487
How it was run: as §1

Measured: log2 ratio of Biotin-Ahx-Ub-VS probe labelling

USP54, sequence (Q70EL1 whole entry): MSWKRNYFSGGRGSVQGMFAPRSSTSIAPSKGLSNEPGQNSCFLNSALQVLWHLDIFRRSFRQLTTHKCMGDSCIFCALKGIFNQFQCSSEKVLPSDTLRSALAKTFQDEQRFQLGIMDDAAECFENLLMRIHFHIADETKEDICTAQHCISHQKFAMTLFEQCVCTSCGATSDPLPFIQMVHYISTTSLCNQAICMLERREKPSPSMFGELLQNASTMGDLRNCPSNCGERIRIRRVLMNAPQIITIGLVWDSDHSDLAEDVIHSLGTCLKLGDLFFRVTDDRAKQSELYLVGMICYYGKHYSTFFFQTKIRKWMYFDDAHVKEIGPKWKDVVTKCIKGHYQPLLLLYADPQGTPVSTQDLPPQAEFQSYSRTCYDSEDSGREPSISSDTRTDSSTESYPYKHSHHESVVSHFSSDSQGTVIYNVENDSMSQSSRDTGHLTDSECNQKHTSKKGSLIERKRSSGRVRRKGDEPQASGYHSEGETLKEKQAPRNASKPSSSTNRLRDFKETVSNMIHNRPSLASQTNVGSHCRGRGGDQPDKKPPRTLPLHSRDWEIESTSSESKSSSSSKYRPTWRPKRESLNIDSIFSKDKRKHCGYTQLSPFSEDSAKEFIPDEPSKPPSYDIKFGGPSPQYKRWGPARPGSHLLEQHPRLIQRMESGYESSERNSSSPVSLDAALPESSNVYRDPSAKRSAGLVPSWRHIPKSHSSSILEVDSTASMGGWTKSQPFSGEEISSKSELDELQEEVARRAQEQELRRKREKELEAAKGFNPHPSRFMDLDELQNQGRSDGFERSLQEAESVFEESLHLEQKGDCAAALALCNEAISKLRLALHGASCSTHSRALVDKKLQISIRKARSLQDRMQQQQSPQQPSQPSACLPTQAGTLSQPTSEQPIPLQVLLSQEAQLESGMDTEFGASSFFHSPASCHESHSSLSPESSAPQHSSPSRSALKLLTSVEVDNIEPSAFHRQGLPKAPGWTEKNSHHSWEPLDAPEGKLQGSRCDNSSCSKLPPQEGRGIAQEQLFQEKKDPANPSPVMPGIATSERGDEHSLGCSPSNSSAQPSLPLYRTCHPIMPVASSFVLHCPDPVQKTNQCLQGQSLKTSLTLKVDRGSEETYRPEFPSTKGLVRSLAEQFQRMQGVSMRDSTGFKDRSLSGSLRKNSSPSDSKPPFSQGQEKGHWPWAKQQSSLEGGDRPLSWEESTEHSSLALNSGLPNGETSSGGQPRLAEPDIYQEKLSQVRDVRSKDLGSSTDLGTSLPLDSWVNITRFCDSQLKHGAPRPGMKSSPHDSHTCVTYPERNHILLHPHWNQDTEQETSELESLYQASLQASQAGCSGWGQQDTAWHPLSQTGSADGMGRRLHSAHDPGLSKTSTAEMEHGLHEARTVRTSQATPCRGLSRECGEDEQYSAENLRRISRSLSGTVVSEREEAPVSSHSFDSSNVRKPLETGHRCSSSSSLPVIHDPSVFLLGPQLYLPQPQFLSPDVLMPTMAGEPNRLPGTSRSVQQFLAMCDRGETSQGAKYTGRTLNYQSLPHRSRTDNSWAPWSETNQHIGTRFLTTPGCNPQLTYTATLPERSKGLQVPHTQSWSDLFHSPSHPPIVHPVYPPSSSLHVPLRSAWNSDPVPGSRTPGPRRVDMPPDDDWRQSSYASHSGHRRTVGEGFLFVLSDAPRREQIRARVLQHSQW
USP9X, sequence (Q93008 whole entry): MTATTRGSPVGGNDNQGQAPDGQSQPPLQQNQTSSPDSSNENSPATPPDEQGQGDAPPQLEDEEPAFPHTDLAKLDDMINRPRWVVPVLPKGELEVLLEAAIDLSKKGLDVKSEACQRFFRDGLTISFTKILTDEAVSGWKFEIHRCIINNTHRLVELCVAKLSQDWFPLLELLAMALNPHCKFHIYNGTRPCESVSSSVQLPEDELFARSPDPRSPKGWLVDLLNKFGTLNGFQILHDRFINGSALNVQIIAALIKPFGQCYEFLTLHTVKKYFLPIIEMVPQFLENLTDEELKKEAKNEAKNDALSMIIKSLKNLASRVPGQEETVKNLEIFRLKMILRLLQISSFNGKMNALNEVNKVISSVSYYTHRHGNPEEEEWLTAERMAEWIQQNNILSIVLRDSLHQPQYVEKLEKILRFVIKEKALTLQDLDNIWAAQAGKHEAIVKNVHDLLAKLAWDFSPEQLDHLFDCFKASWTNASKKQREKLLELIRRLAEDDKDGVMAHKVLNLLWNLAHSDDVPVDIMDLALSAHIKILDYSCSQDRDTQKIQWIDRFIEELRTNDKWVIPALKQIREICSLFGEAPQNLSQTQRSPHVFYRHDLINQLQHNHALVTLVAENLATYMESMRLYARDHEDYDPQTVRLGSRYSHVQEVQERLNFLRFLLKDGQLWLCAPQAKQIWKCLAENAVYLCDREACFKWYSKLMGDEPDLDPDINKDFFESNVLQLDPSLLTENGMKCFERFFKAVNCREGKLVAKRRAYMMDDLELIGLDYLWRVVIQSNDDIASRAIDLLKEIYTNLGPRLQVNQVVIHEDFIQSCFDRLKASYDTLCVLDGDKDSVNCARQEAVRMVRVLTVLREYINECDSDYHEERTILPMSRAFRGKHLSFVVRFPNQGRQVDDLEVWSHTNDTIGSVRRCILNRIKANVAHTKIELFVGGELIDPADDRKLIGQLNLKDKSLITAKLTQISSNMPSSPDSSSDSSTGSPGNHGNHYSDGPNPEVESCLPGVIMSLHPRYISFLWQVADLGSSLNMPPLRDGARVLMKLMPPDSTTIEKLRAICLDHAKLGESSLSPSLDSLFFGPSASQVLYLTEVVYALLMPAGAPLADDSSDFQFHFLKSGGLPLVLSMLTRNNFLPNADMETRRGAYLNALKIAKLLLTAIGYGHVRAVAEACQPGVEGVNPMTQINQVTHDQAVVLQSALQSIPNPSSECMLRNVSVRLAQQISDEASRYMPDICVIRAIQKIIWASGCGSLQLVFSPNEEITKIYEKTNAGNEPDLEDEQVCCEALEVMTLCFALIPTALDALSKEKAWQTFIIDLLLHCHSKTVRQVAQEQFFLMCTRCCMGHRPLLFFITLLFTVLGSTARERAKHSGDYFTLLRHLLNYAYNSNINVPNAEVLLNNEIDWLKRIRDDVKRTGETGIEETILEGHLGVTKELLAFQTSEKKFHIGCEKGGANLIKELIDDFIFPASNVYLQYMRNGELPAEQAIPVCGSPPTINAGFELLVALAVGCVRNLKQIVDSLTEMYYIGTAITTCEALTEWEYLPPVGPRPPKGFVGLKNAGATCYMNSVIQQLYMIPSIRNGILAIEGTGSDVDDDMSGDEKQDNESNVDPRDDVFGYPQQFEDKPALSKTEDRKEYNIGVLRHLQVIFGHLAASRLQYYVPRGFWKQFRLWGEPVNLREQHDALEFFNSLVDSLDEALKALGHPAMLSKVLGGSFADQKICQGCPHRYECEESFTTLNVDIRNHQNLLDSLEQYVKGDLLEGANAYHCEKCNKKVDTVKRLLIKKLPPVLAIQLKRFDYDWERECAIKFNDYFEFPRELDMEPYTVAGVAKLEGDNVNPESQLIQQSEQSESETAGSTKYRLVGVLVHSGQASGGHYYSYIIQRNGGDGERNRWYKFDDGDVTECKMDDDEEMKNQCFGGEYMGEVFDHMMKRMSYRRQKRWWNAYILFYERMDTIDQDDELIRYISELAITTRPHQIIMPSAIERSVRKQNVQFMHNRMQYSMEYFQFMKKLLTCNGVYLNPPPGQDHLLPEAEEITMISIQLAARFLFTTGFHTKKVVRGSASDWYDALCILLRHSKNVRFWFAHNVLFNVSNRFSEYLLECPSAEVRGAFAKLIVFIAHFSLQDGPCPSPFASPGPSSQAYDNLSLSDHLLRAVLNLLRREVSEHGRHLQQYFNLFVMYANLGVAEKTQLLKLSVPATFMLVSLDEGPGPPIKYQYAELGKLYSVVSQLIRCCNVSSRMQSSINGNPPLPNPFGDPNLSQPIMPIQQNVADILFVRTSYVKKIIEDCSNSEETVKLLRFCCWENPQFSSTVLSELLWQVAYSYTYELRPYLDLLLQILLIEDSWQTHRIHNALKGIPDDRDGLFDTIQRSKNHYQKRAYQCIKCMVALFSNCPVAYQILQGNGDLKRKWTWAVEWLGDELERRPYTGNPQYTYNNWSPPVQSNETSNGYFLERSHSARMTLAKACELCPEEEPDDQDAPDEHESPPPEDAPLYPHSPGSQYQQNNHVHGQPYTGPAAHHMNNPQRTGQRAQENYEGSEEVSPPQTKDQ
USP46, sequence (P62068 whole entry): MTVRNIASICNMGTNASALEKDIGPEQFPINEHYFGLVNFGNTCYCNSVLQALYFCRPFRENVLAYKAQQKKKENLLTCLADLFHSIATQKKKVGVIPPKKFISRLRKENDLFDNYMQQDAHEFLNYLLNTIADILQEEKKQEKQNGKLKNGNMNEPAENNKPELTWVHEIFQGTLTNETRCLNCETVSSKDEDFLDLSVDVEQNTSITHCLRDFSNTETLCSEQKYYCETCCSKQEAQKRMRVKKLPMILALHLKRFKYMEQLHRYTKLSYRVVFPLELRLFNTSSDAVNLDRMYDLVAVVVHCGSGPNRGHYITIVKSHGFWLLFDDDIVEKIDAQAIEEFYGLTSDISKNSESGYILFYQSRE
UniProt O00487, sequence (O00487 whole entry): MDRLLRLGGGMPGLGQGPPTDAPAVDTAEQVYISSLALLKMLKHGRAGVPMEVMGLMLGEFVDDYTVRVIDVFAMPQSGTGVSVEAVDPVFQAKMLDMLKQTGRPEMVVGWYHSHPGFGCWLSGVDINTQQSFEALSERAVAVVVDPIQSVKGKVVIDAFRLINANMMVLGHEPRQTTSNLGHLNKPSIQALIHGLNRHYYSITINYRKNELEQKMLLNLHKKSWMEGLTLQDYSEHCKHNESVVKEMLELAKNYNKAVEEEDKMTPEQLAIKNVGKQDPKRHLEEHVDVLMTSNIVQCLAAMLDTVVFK

CC(=O)C1CCCCN1C(=O)CCl (stereo not given)
inactive: USP42 0.359 | USP46 0.0148 | USP47 -0.0598 | USP48 -0.362 | USP5 -0.139 | USP54 0.498 | USP7 -0.172 | USP8 0.076 | USP9X -0.034 | UniProt O00487 -0.0675
